M1 antag: human CHRM1 antagonism | P11229 | CHO-K1 hM1, Fluo-8 calcium fluorescence, ACh EC80 antagonist | inhibition, % at 3 µM | actives 1.3% (n = 360,000);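 active = percent inhibition above its own plate's cutoff, namely the mean of that plate's compound wells plus 3 SD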;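 also: peak over basal fluorescence ratio during 140 s after agonist addition; 0% = ACh EC80 plus DMSO and 100% = DMSO alone without agonist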
Target sequence (P11229 whole entry, looked up): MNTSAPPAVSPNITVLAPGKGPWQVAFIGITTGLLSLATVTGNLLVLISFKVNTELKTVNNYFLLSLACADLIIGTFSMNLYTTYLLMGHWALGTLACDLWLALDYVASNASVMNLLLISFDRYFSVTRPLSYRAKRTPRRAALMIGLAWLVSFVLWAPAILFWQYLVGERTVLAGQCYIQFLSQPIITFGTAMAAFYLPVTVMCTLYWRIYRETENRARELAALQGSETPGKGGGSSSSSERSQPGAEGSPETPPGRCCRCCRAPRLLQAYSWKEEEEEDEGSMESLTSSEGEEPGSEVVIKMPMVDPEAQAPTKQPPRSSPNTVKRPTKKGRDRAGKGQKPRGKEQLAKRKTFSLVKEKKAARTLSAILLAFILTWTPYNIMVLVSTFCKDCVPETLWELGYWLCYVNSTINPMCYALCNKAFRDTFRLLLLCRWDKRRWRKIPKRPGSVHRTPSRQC
CHRM1 PAM: human CHRM1 positive allosteric modulation. P11229. CHO-K1 hM1, Fluo-8 calcium fluorescence, ACh EC20; 0% = ACh EC20, 100% = maximal ACh. activation, % at 3 µM. actives 0.088% (n = 360,000); in the data active = activation above about 19%, passing the limit was not always enough
CHO-K1 Ca antag: counter-screen for M1 antagonists: effect in parental CHO-K1 cells; AID 602250; ATP-induced calcium, Fluo-8 fluorescence; actives 0.6% (n = 360,000); inhibition, % at 3 µM;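 active = inhibition above a per-plate cutoff, the plate's mean sample inhibition plus 3 SD, cut at about 24% in these data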;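 also: 0% = DMSO plus EC80 ATP and 100% = DMSO alone without ATP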
M1 ag: human M1 muscarinic receptor agonism; P11229; CHO-K1 hM1, Fluo-8 calcium fluorescence, agonist mode; 0% DMSO, 100% acetylcholine EC100; activation, % at 3 µM; actives 0.33% (n = 360,000);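 active = activation above the run's mean compound activation plus 3 SD, cut at about 16% in these data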;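 also: peak over basal fluorescence ratio within a 140 s kinetic read after compound addition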
M1 ag parental: nonselective activator or artifact in parental CHO-K1 cells; Fluo-8 calcium fluorescence; scaled to maximal ATP response, vehicle zero; actives 0.48% (n = 360,000); activation, % at 3 µM; AID 602248; in the data active = activation above about 15%;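 also: untransfected CHO-K1 host cells lacking M1 receptor as counterscreen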
M1 PAM parental: nonselective activator or artifact in parental CHO-K1 calcium assay; activation, % at 3 µM; ATP EC20, Fluo-8 calcium fluorescence; 0% at ATP EC20, 100% at ATP max; actives 0.02% (n = 360,000); AID 602247;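 active = activation above the run cutoff, the mean activation of all test compounds plus 3 SD, cut at about 40% in these data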;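 also: peak over basal fluorescence ratio in a 140 s read after ATP addition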
An asterisk follows results filed as active; nt = no result shown. Only some compounds are listed: those with a hit (about 2.3% of all), similar ones and a draw of the others.

SMILES	M1 antag	CHRM1 PAM	CHO-K1 Ca antag	M1 ag	M1 ag parental	M1 PAM parental
COCc1cc(C)nc(N/N=C/c2ccc(Cl)c(Cl)c2)c1C#N	2.6	-2.0	5.3	-2.2	-0.3	9.1
CCCCN(C(=O)C1CSC2(C)CCC(=O)N12)c1c(N)n(CC(C)C)c(=O)[nH]c1=O (centres undefined)	14.8	-5.4	2.0	0.4	-0.3	-5.9
O=C1C2CC3N1CCC31c3ccccc3-n3c1c2ccc3=O (centres undefined)	-13.0	3.4	-12.2	0.4	0.5	12.3
O=C(O)CN=C(NS(=O)(=O)c1ccccc1)c1ccccc1	-0.7	6.0	-5.3	0.9	0.2	4.3
c1ccc(-c2nn3c(C4CCCCC4)nnc3s2)nc1	-4.5	4.2	-1.8	-0.6	0.5	13.6
CN(C)S(=O)(=O)c1cccc(NC(=O)c2cccc(S(=O)(=O)N3CCCCCC3)c2)c1	32.5*	-21.0	5.8	-4.5	8.3	-20.0
CC(CC(=O)NNC(=O)c1ccncc1)c1ccccc1 (centres undefined)	-9.1	11.3	-6.3	-1.8	2.1	15.3
CCCCOc1ccccc1NC(=O)c1scc2c1OCCO2	0.2	-0.9	-24.5	-4.8	2.3	52.8*
OCC1(Cc2ccccc2Cl)CCN(C/C=C/c2ccccc2)CC1	61.7*	-25.6	3.5	-5.1	3.4	3.5
CCn1ccnc1CN1CCc2c([nH]c3ccccc23)C1C(C)(C)C (centres undefined)	5.3	-13.1	11.6	-13.5	22.8*	15.2
O=C(NC1CCN(Cc2ccccc2)CC1)C1CCCN(c2nnc(-n3cccc3)s2)C1 (centres undefined)	-3.9	-7.8	-11.7	-12.0	-0.7	19.2
COc1ccc(CNC(=O)[C@@H](NC(=O)C2CCN(C(=O)[C@@H](N)CC(C)C)CC2)C(C)C)cc1	-9.9	2.4	11.6	-2.7	0.0	-1.0
CCOC(=O)C(CC)c1cc2n(c(=O)c1C#N)CCC21OCCO1 (centres undefined)	-6.2	6.4	-14.3	-6.8	1.4	21.5
COC(=O)[C@]12CCCCC=C1N(CCC1=CCCCC1)C(=O)[C@H](CC(=O)NCc1cccc(C(F)(F)F)c1)C2	nt	nt	-10.2	nt	0.9	7.0
CCN(C(=O)c1c(C)noc1C)c1c(N)n(Cc2ccccc2)c(=O)[nH]c1=O	-9.3	8.0	-14.9	-1.9	1.0	14.6
CC[C@H](C)[C@H]1CNC(=S)N1CC1CCN(CCCC2CCCC2)CC1	38.4*	-26.5	-11.4	-11.7	0.4	6.3
CN(Cc1cccc(F)c1)C(=O)c1ccccc1Sc1ccccc1C#N	0.2	-3.6	1.0	-5.1	1.8	0.8
OC(c1cccs1)(c1cccs1)C1C[N+]2(CF)CCC1CC2 (centres undefined)	83.2*	-21.9	-4.9	-8.5	0.5	22.2
CCNc1nc2c(c(=O)n(C)c(=O)n2C)n1Cc1ccc(Cl)cc1	28.8*	-13.5	13.1	2.0	5.3	-4.8
CN(C)CCCNC(=O)N1c2ccccc2Sc2ccccc21	100.3*	-28.2	-8.0	-10.8	0.1	12.1
CC(C)Cn1c(-c2ccccc2F)n[nH]c1=S	-10.1	7.4	-12.6	-3.2	0.2	-4.5
O=C1COc2ccc(S(=O)(=O)CCC(=O)N3CCN(c4ccccc4)CC3)cc2N1	-12.1	8.9	-10.9	-0.7	1.5	24.4
CC(=O)c1ccc(Nc2nc(-c3ccccc3)nc3ccccc23)cc1	-9.3	4.6	-5.5	-3.0	1.0	-1.2
CCc1cc2c(N=Nc3c(O)[nH]c4ccccc34)ncnc2s1	-6.8	3.0	-3.8	-8.3	-0.1	15.8
O=C(NCCOc1ccccc1)C1CCC(=O)N(CCCN2CCCC2=O)C1 (centres undefined)	-7.6	4.8	11.6	-2.1	-0.2	-22.2
SMILES	M1 antag	CHRM1 PAM	CHO-K1 Ca antag	M1 ag	M1 ag parental	M1 PAM parental
COc1ccc(NC(=O)COC(=O)c2ccc(-n3cnnn3)cc2)c([N+](=O)[O-])c1	-4.3	1.8	-9.1	-1.9	-0.1	-8.3
Nc1nc(CN2CCN(c3ccccc3F)CC2)nc(Nc2ccccc2)n1	4.5	1.4	30.7*	1.3	0.1	-2.6
Cc1ccc(NS(=O)(=O)c2ccc(C(=O)N3CCC3)cc2)cc1	5.0	-5.4	6.8	2.6	2.7	-18.2
COc1cccc(-c2c(C(=O)N/N=C(\C)c3cccs3)nnn2-c2nonc2N)c1	-2.2	16.4	-7.1	34.4*	5.2	6.6
CC(C)NS(=O)(=O)c1ccc(OCC(=O)N2CCN(c3ccccc3)CC2)cc1	-11.6	4.3	-4.3	-2.7	0.7	7.3
COc1ccccc1/C=C/C(=O)OCC(=O)Nc1c(C)nn(-c2ccccc2)c1C	21.9	-7.0	-6.6	0.8	6.8	13.4
O=C(OCC(=O)N1CCCCCC1)c1ccc(Cl)c(S(=O)(=O)N2CCCC2)c1	-2.4	-4.4	16.8	-5.9	15.7*	-10.5
CCCN1CCN(C(=O)C2CCN(S(=O)(=O)c3c(C)noc3/C=C/c3ccc(C)cc3)CC2)CC1	33.9*	-22.0	-9.1	-4.8	1.6	11.1
COc1ccc(CC2(CO)CCN(CC3=Cc4cc(Cl)ccc4OC3)CC2)cc1	26.6*	-33.3	22.5	-10.5	7.5	7.5
COc1ccc(Cl)cc1NC(=O)NCC1CCN(Cc2cc(C)ccc2C)CC1	-4.4	5.0	-9.4	-4.8	15.6*	9.7
CCc1nc2ccc(C(=O)N(C)Cc3ccccc3)cn2c1N(C)CCCc1ccccc1	13.8	-17.5	1.8	-8.5	0.5	7.4
Cc1cc(C)cc(CC(=O)N2CCC2(C)C(=O)NS(=O)(=O)c2cccc(F)c2)c1 (centres undefined)	-14.1	6.5	0.2	-1.1	0.2	-7.6
CCOC1=C2CN(S(=O)(=O)c3ccc(C)cc3)[C@@H](c3ccccc3)C[C@H]2[C@H]2C(=O)N(c3ccccc3)C(=O)[C@H]2C1	11.2	-1.2	28.3*	-3.5	3.2	4.7
Cc1ccc(-c2cnc(NCc3cc4c(cc3[N+](=O)[O-])OCO4)n2C)cc1C	-1.2	-0.2	-7.5	-4.5	17.0*	18.6
COc1ccc(CC(=O)Nc2cccc(-c3nnc(-c4cccc(C)c4)o3)c2)cc1OC	38.1*	-14.7	5.2	5.1	7.3	4.4
CCOc1ccc(NS(=O)(=O)c2ccc(NC(=S)NC(C)=O)cc2)cc1	7.3	1.2	2.9	34.2*	21.8*	21.1
COc1ccc(-n2c(COc3cccc4ccccc34)nnc2SC(C)C(=O)O)cc1 (centres undefined)	4.5	4.6	31.6*	-10.7	-1.0	-6.0
CNC(=O)CSc1nnnn1CCCOC	43.2*	0.2	-11.3	-2.7	0.6	17.1
N#CCSc1nc2ccc(N3CCCCC3)cc2c(=O)n1Cc1ccccc1	21.8*	-22.6	7.0	-6.5	0.2	-3.9
COc1ccc(Nc2ncnc3c2c(C)c(C)n3CCO)cc1	12.6	-6.6	-2.2	-6.6	0.7	-4.8

Compound activity as filed in PubChem.
